Screens: PubChem BioAssay, several laboratories
ANO1 activ: mouse TMEM16A channel activation, primary screen; B-score at 10 µM; AID 623877; HEK293 TMEM16A/YFP-H148Q/I152L, iodide quench fluorescence; active compounds read low; 340,000 compounds, 0.3% hits;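 active = fluorescence-ratio B-score plate-corrected deviation score at least 3 library SD below zero, with starting fluorescence score within 5 deviations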;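 also: channel opened by trigger with iodide after compound preincubation; score built on the fluorescence ratio of max minus min over baseline; more negative score means more quench and so TMEM16A activation or potentiation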
ANO1 block: mouse TMEM16A channel inhibition, primary screen. Q8BHY3. HEK293 TMEM16A/YFP iodide influx fluorescence, ionomycin. normalized B-score (activity score, 25-100; higher = stronger inhibition) at 10 µM. 310,000 compounds, 1.2% hits;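 active = ratio plate-corrected score three or more library SD toward inhibition, starting fluorescence score within five deviations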;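 also: score derived from kinetic fluorescence span divided by baseline fluorescence per well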
Kir21 inh: inhibitors of mouse Kir2.1 inward-rectifier potassium channel. P35561. HEK293-Kir2.1, FluxOR thallium flux fluorescence; active compounds read low. B-score at 10 µM. 310,000 compounds, 0.85% hits. AID 1672;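 active = fluorescence ratio B-score at or below minus 3 SD of library scores, with starting-brightness B-score within 2 SD, cut at about -4.2 in these data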;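 also: channel flux triggered by added potassium and thallium sulfate stimulus; B-score of peak minus minimum fluorescence over baseline after thallium stimulus; more negative B-score means stronger Kir2.1 block with less thallium influx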
CHT inh: inhibits the human high affinity choline transporter | CHT-expressing cells, membrane potential dye, choline response; active compounds read low | AID 488975 | B-score at 10 µM | 310,000 compounds, 0.86% hits;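 active = B-score over 3 SD under the library average, and starting fluorescence ratio not unusually high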;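 also: choline stimulus applied at its EC90 after an EC20 pre-addition; B-score computed on integrated fluorescence ratio after choline addition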
Target sequence (Q9GZV3 whole entry, looked up): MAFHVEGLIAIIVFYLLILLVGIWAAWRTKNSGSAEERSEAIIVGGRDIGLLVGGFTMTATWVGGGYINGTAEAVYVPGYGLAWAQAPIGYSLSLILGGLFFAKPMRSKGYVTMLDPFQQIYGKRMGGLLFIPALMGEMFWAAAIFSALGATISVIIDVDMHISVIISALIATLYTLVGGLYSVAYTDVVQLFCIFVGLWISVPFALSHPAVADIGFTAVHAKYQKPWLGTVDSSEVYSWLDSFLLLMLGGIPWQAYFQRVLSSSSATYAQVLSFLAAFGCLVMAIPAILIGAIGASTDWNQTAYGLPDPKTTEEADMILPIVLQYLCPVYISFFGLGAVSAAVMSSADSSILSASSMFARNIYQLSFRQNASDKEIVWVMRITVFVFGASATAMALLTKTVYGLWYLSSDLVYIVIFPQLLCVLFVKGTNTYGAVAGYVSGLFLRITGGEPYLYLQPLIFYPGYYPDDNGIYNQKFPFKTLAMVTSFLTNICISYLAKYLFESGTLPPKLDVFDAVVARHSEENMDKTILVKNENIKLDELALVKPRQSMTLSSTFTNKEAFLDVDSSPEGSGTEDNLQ
Rce1 inhib: blocks yeast Ras-converting enzyme. Q03530. yeast membranes, quenched prenylated peptide cleavage fluorescence. calls only. 290,000 compounds, 0.27% hits. AID 2563;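 active = fall in fluorescence gain of 50% or more versus controls, with final raw signal at or below 3038400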;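 also: plate controls were neutral control wells for no effect and wells lacking membranes for full effect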
CHT PAM: allosteric activators of human choline transporter CHT; Q9GZV3; 310,000 compounds, 0.49% hits; B-score at 10 µM; CHT-expressing cells, membrane potential dye, choline EC20; active compounds read high; LV-AA mutant CHT in HEK293 cells;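 active = initial fluorescence not abnormally high and integrated response B-score, plate-corrected, over 3 SD above library mean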
An asterisk follows results filed as active; i = inactive; nt = not tested or not shown; + = active, no number; ! = a repeat was not active. This is a sample that favours compounds with a hit; in the whole collection about 3.2% have one here.

SMILES	ANO1 activ	ANO1 block	Kir21 inh	CHT inh	Rce1 inhib	CHT PAM
CCc1ccc(S(=O)(=O)NCCc2cn3ccc(C)cc3n2)s1	i	i	-8.8*	i	i	i
CC1(C)OC(=O)N(c2ccccc2)C12C=Cc1c(ccc3ccccc13)O2 (stereo not drawn)	i	i	-0.32	i	i	i
Cc1c(N=Cc2nc3ccccc3[nH]2)c(=O)n(-c2ccccc2)n1C	-13*	i	0.69	i	i	i
COc1cc2cc(C(=O)O)[nH]c2c(OC)c1OC	i	i	-0.11	i	+	i
CCOC(=O)c1c(C)n(C)c2ccc(O)c(CN3CCN(C)CC3)c12	i	i	-0.52	i	nt	i
CN(Cc1ccccc1)C(=O)c1[nH]cnc1C(=O)NCc1ccccc1	-8.1*	nt	nt	nt	nt	nt
O=C(OC[C@@H]1CCCN2CCCC[C@H]12)c1cc2ccccc2oc1=O	i	i	0.07	i	+	i
Fc1ccc(CSc2nnc(-c3cccnc3)n2Cc2ccco2)cc1	i	i	-0.62	i	i	i
C=CCNc1nc(N2CCOCC2)c(C#N)c2c1CN(C)CC2	i	i	-1.2	i	i	i
CCOc1ccc(CCNC(=O)CCS(=O)(=O)c2ccc(Cl)cc2)cc1OCC	i	i	-0.14	i	i	i
CSc1nnc(-c2sc(-c3ccccc3)nc2C)n1C	i	i	-0.64	i	+	i
Cc1nc(N2CCN(C)CC2)c2c(C)c(C(=O)Nc3ccc(C)c(F)c3)sc2n1	i	i	-6*	i	i	i
CCOC(=O)c1ccc(S(=O)(=O)N2CCN(C3CC(=O)N(c4ccc(OC)cc4)C3=O)CC2)cc1 (stereo not drawn)	i	nt	nt	nt	nt	nt
Cc1ccccc1-c1cc(C(=O)NCc2ccc3c(c2)OCO3)n(CC2CC(c3cccnc3)=NO2)n1 (stereo not drawn)	i	nt	nt	nt	nt	nt
COc1ccc([C@H]2CC(=O)C=C(c3ccc(Cl)c(F)c3)C2)cc1	i	nt	nt	nt	nt	nt
COc1cc(O)c(C=Nc2ccccc2NS(=O)(=O)c2ccc(C)cc2)c(OC)c1	i	nt	nt	nt	nt	nt
COc1ccc(CCNC(=O)CN2C(=O)NC3(CCCCC3C)C2=O)cc1 (stereo not drawn)	i	nt	nt	nt	nt	nt
COCCN1Cc2cccc(C(=O)NCc3ccccc3OC)c2C1=O	i	i	0.09	i	i	i
CC(=O)Oc1ccc(-c2nc(-c3cccnc3)no2)cc1	-15*	i	2.5	i	i	i
CC(NC(=O)COC(=O)CCc1ccccc1)c1ccccc1 (stereo not drawn)	i	i	-0.01	i	i	i
N#CCN=C(c1ccccc1)c1ccccc1	i	nt	nt	nt	nt	nt
CCOc1ccc(-c2cnc(NCc3cccc4ccccc34)n2CCOC)cc1	i	100*	-1.6	i	i	i
O=c1c2ccccc2nc2n1C(CSc1ccccc1)CS2 (stereo not drawn)	i	i	-1.2	i	i	i
Cc1ccc(S(=O)(=O)N(C)C)cc1NC(=O)C1CCCN(C(=O)c2ccc(Cl)cc2)C1 (stereo not drawn)	i	i	0.1	i	i	i
C=CCNCCCOc1ccc(C(C)(C)c2ccccc2)cc1	i	i	-8.6*	i	i	i
SMILES	ANO1 activ	ANO1 block	Kir21 inh	CHT inh	Rce1 inhib	CHT PAM
COc1ccc(CNCCC(c2ccc(OC(C)C)cc2)C(C)C)cc1OC (stereo not drawn)	i	i	-3	i	i	i
O=C(CCCOc1ccc(Cl)cc1Cl)N1CCCc2ccccc21	i	100*	-1.8	i	i	i
CCCCCCCn1c2c(c(=N)c3c1CCC3)CCCC2	i	nt	-6.5*	nt	i	nt
Cc1c(C)c2ccc(OC(C)C(=O)NCCc3c[nH]c4ccccc34)cc2oc1=O (stereo not drawn)	i	i	-0.42	i	i	i
CC(=O)NC1CC2CCCC(C1)N2C(=O)Nc1cccc(C(C)=O)c1 (stereo not drawn)	i	nt	nt	nt	nt	nt
CO/N=C(/CS(=O)Cc1ccccc1Cl)c1ccc(Cl)cc1Cl (stereo not drawn)	i	i	-5*	i	i	i
Cc1csc(CN(C)C(=O)CC2C(=O)NCCN2Cc2ccc(F)c(F)c2)n1 (stereo not drawn)	i	i	0.12	i	i	i
Cc1nnc(SCC2=C(C(=O)O)N3C(=O)[C@@H](NC(=O)Cn4cnnn4)[C@H]3SC2)s1	i	100*!	0.89	i	i	i
